From PubChem BioAssay (EPA / NIEHS) come the findings set out here.

Values joined by “and” are separate entries in the source; they are usually repeats but may differ in a detail not shown here. Identical values can stand only once. Inconclusive results are not listed. The source holds several records for some structures; these can differ, active in one and inactive in another. Active and inactive are the calls of the source. The calls were made as follows: active = hit-call score of the fitted dose curve at least 0.9, where 1 is the maximum; inconclusive = response in the unintended direction; inactive = score below 0.9.

The target of the test is Bile acid receptor (Homo sapiens) (UniProt Q96RI1). Nature of the test: ATG_FXR_TRANS: Attagene TRANS-FACTORIAL HepG2 Assay for Farnesoid X Receptor (FXR) (AID 2282979).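 Also: hits raise reporter mRNA above DMSO so AC50 marks FXR activation.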 As to conditions: HepG2 Attagene TRANS FXR-GAL4 reporter transcription. As for the experimental part: ATG_TRANS is a cell-based, multiplexed-readout assay that uses HepG2, a human liver cell line, with measurements taken at 24 hours after chemical dosing in a 24-well plate.ATG_FXR_TRANS is one of 30 assay component(s) measured or calculated from the ATG_TRANS assay. It is designed to make measurements of mRNA induction, a form of inducible reporter, as detected with fluorescence intensity signals by Reverse transcription polymerase chain reaction (RT-PCR) and Capillary electrophoresis technology.Data from the assay component ATG_FXR_TRANS was analyzed into 1 assay endpoint. This assay endpoint, ATG_FXR_TRANS, was analyzed in the positive analysis fitting direction relative to DMSO as the negative control and baseline of activity. Using a type of inducible reporter, measures of mRNA for gain-of-signal activity can be used to understand the reporter gene at the transcription factor-level as they relate to the gene NR1H4. Furthermore, this assay endpoint can be referred to as a primary readout, because this assay has produced multiple assay endpoints where this one serves a reporter gene function. To generalize the intended target to other relatable targets, this assay endpoint is annotated to the nuclear receptor intended target family, where the subfamily is non-steroidal.
Bile acid receptor (Homo sapiens), sequence (Q96RI1 whole entry, looked up, the tested form may be a part): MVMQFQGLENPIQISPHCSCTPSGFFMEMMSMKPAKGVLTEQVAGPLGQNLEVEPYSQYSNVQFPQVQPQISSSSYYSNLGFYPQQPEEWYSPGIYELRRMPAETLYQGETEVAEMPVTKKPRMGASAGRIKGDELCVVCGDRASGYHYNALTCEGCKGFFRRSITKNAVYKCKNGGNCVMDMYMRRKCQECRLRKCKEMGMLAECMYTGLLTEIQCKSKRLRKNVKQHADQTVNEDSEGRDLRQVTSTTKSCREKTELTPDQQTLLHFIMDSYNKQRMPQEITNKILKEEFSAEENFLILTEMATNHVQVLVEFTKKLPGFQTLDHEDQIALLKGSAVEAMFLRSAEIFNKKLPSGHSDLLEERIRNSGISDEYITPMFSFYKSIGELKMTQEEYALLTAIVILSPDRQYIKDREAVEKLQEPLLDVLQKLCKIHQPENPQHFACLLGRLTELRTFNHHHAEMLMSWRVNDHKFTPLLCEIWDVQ
Human liver HepG2 cells are transiently transfected with multiple reporter transcription units (MRTUs) in 6-well plates using FuGene 6 reagent (Roche; 3 ml FuGene/1 mg DNA). The MRTU constructs are regulated by a cis-regulating element (promoter). […] A major difference between the CIS and TRANS system is that in CIS activities of endogenous TFs are measured, whereas the TRANS assay evaluates changes in activities of exogenous, chimeric NR-Gal4 proteins. […] At the end of 24 hour incubation, total RNA was isolated using TriZol reagent (Invitrogen). The isolated RNA is then reverse-transcribed using oligo(dT) primer and Mo-MLV reverse transcriptase (Invitrogen) with DNAse I (Ambion) treatment for 30 min. The one-tenth of the produced cDNA was amplified by PCR using Taq DNA polymerase (Invitrogen) and two reporter sequence-specific primers. The PCR products were fluorescently labeled by primer extension with 6-arboxyfluorescein (6-FAM) 5'-labeled reporter sequence-specific primer (2 min at 95 C, 20 s at 68 C and 10 min at 72 C) and these products were digested with 5U of HpaI (New England Biolabs) for 2h at 37 C. The fragments were purified using Qiaquick PCR columns (Qiagen), analyzed on an ABI 3130xL genetic analyzer (Applied Biosystems) with peak positions identified by using a set of X-rhodamine (ROX)-labeled MapMarker1000 molecular weight standards (BioVentures). The raw capillary electrophoresis data was processed using Attagraph software (Attagene).
`O=C(O)C(F)(F)C(F)(F)C(F)(F)C(F)(F)C(F)(F)C(F)(F)C(F)(F)C(F)(F)F`: the call was inactive; the AC50 was 151 µM (active) and 219 µM (active).

In the case of `CC1=C2C[C@H]3[C@@H](CC=C4C[C@@H](O)CC[C@@]43C)[C@@H]2CC[C@]12O[C@@H]1C[C@H](C)CN[C@H]1[C@H]2C`, the outcome was inactive. Take `O=S(=O)(O)C(F)(F)C(F)(F)C(F)(F)C(F)(F)C(F)(F)C(F)(F)F`: the compound was classed as inactive.

As to `COc1ccc(O)c(C(C)(C)C)c1`, the outcome was inactive. The same measure, in the same setting: the same measure for `CCCCCCCCOC(=O)c1ccccc1C(=O)OCCCCCCCC`: “inactive”. Same read-out and setting: the entry for `Oc1c(Cl)c(Cl)c(Cl)c(Cl)c1Cl` is “inactive”; for `CO/C=C(/C(=O)OC)c1ccccc1COc1cccc(C(F)(F)F)n1` it is “inactive”. For `Cc1cc(O)ccc1Cl`, the result was inactive. For the compound `NS(=O)(=O)C(F)(F)C(F)(F)C(F)(F)C(F)(F)C(F)(F)C(F)(F)C(F)(F)C(F)(F)F`, the compound was classed as inactive. On the same count and under the same terms, the same measure for `Cc1cccc(C)c1N`: “inactive”; for `CCC(C)c1cc([N+](=O)[O-])cc([N+](=O)[O-])c1O` (stereo not given): “inactive”; for `OCC(O)CO`: “inactive”.

Consider `CC(c1ccc(O)cc1)(c1ccc(O)cc1)c1ccc(O)cc1`, for which the AC50 is 2.98 µM (active). `C[C@]12CCC(=O)C=C1CC[C@@H]1[C@@H]2CC[C@]2(C)C(=O)CC[C@@H]12`: the outcome was inactive. `CCC(C)(c1ccc(O)cc1)c1ccc(O)cc1`: the result was inactive. On to `ClC(Cl)=C(c1ccc(Cl)cc1)c1ccc(Cl)cc1`, for which the result was inactive. Consider `CC(C)(c1ccccc1)c1ccc(O)cc1`, for which the AC50 was 48.9 µM (active) and the result was inactive.

In the case of `c1ccc(-c2ccccc2)cc1`, the compound was called inactive. As to `CCCCCCCCCC[N+](C)(C)CCCCCCCCCC`, the call was inactive. For `C1CC2OC2CC1C1CO1` (stereo not given), the outcome was inactive. In the case of `O=NN(c1ccccc1)c1ccccc1`, the call was inactive. As to `C[C@]12CCC(=O)C=C1CC[C@@H]1[C@@H]2CC[C@@]2(C)[C@H]1CC[C@]2(C)O`, the compound was classed as inactive.

On to `Oc1ccc(Cl)cc1Cl`, for which the compound was called inactive.
